The structures appear in SMILES notation. Compounds without any hit were thinned out: in the full panel of roughly 83,000, 20% have a hit.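 48-hour exposure, single concentration, 96-well plates; percent growth endpoint where 0 means no net growth. Active: below 10.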 Values without a mark were called inactive. The source made the active and inactive calls.

Among the test systems are RPMI-8226 leukemia; OVCAR-8 ovarian; OVCAR-5 ovarian; OVCAR-4 ovarian; SK-OV-3 ovarian; IGROV1 ovarian; OVCAR-3 ovarian; HS 578T breast; NCI/ADR-RES ovarian; T-47D breast; BT-549 breast; MDA-MB-435 melanoma; SW-620 colon; MCF7 breast; HCT-116 colon; HCC-2998 colon; KM12 colon; MDA-MB-468 breast; SR leukemia.
Holding throughout (experiment): NCI-60 one-dose screen, 48 h (100 = growth as untreated, 0 = no growth, -100 = all killed)
Holding throughout (settings): 10 µM unless noted

Regarding `CC(=O)Oc1ccc(/C=C/C(=O)N[C@@H](Cc2ccccc2)C(O)C(=O)NCc2ccccc2)cc1OC(C)=O` (some centres not stated), the growth is 69.8% in the assay on RPMI-8226 leukemia; 75.9% with OVCAR-8 ovarian; 113% in the assay on OVCAR-5 ovarian; 77.3% with OVCAR-4 ovarian; 91.5% with SK-OV-3 ovarian; 62.5% in the assay on IGROV1 ovarian. For the same compound, the growth in the assay with OVCAR-3 ovarian was 84.7%; in the assay with HS 578T breast, 84.8%; in the assay with NCI/ADR-RES ovarian, 104%; in the assay on T-47D breast, 90.9%; in the assay on BT-549 breast it was 81.6%; in the assay with MDA-MB-435 melanoma, 71.7%. Besides, the growth with SW-620 colon was 93.2%; with MCF7 breast it was 81.9%; with HCT-116 colon it was 78.4%; in the assay on HCC-2998 colon, 96.3%; in the assay with KM12 colon it was 86.3%; in the assay on MDA-MB-468 breast, 78.1%.

`O=C(/C=C/c1cccc(OCc2ccccc2)c1)c1nc2ccccc2[nH]1`: the growth in the assay with SR leukemia is -33.3% (active); in the assay on RPMI-8226 leukemia it was -52% (active); in the assay on OVCAR-5 ovarian, 105%; in the assay on OVCAR-4 ovarian, 59.4%; with SK-OV-3 ovarian it was 87.8%; in the assay on IGROV1 ovarian, 60.3%. The growth in the assay on OVCAR-3 ovarian is 38.3%; in the assay on NCI/ADR-RES ovarian, 64.5%; in the assay with T-47D breast, 13.7%; in the assay with BT-549 breast, 8.5% (active); in the assay on MDA-MB-435 melanoma, 72%; with MCF7 breast, 3.28% (active). The growth in the assay with HCT-116 colon was -36.1% (active); with HCC-2998 colon, -5.62% (active); in the assay with KM12 colon, 4.96% (active); with MDA-MB-468 breast, -40.1% (active).

With `C[C@H]1CN(C(=O)c2ccc3c(NNC(=O)c4ccncn4)nc4cc(F)c(F)cc4n23)CCN1`, the growth was 23.6% in the assay on RPMI-8226 leukemia; 17.2% in the assay on OVCAR-8 ovarian; 50.4% with OVCAR-5 ovarian; 34.7% with OVCAR-4 ovarian; 43.7% in the assay with SK-OV-3 ovarian; 33% in the assay with IGROV1 ovarian. The growth in the assay with OVCAR-3 ovarian was 58.2%; in the assay with HS 578T breast it was 59.6%; with NCI/ADR-RES ovarian it was 3.96% (active); in the assay with T-47D breast it was 21.3%; in the assay on MDA-MB-435 melanoma it was 37.4%; with SW-620 colon, 38%. The growth in the assay with MCF7 breast is 17.4%; in the assay on HCT-116 colon, 21.7%; in the assay with HCC-2998 colon, 61.7%; in the assay with KM12 colon, 37%; in the assay on MDA-MB-468 breast, 7.53% (active).

For the compound `COc1cccc(COc2ccc(NC(=O)Nc3ccc(Cl)c(C(F)(F)F)c3)cc2)c1`, the growth in the assay with RPMI-8226 leukemia is 13.5%; in the assay on OVCAR-8 ovarian it was 31.9%; in the assay with OVCAR-5 ovarian, 69.8%; in the assay with OVCAR-4 ovarian, 45.2%; in the assay with SK-OV-3 ovarian, 35.6%; in the assay with IGROV1 ovarian, 25.8%. For the same compound, the growth with OVCAR-3 ovarian was 27.6%; in the assay on HS 578T breast, 26.7%; in the assay with NCI/ADR-RES ovarian it was 47.1%; in the assay with T-47D breast it was 19.5%; with BT-549 breast it was 37.9%; with MDA-MB-435 melanoma it was 58.9%. Moreover, the growth with SW-620 colon was 49.3%; in the assay on MCF7 breast it was 24.3%; with HCT-116 colon, 18.8%; in the assay with HCC-2998 colon it was 46.8%; in the assay with KM12 colon, 6.06% (active); with MDA-MB-468 breast, 2.67% (active).

Regarding `COc1ccc(NC(=O)Cn2c3c(sc2=O)[C@H]2[C@@H](O)[C@@H](O)[C@H](O)[C@@H]2CS3)cc1`, the growth with SR leukemia is 99.1%; with OVCAR-8 ovarian, 103%; with OVCAR-5 ovarian it was 105%; in the assay with OVCAR-4 ovarian, 106%; in the assay with SK-OV-3 ovarian, 107%; in the assay on IGROV1 ovarian, 104%. The growth was 109% in the assay on OVCAR-3 ovarian; 107% in the assay with HS 578T breast; 107% in the assay on NCI/ADR-RES ovarian; 100% in the assay with T-47D breast; 110% in the assay with BT-549 breast; 101% with MDA-MB-435 melanoma. Further, the growth in the assay on SW-620 colon is 105%; in the assay with MCF7 breast it was 93.8%; in the assay on HCT-116 colon it was 103%; in the assay with HCC-2998 colon it was 114%; with KM12 colon, 102%; in the assay with MDA-MB-468 breast, 107%.

In the case of `Cc1cc2nc3c4ccccc4n(CC4=NCCN4)c3nc2cc1C`, the growth in the assay on SR leukemia is 0.0191% (active); in the assay with OVCAR-8 ovarian, -21.1% (active); in the assay on OVCAR-5 ovarian it was -76.9% (active); with OVCAR-4 ovarian, -0.803% (active); in the assay with SK-OV-3 ovarian it was 15.6%; with IGROV1 ovarian, 16.1%. For the same compound, the growth with OVCAR-3 ovarian was 55.2%; in the assay on HS 578T breast, 76.4%; with NCI/ADR-RES ovarian, 18.6%; in the assay on T-47D breast, 15.4%; with BT-549 breast, 4.52% (active); with MDA-MB-435 melanoma, -86.6% (active). The growth with SW-620 colon was -40.2% (active); in the assay with MCF7 breast, -90.5% (active); in the assay on HCT-116 colon, -92.8% (active); in the assay on HCC-2998 colon it was -46.6% (active); in the assay on KM12 colon it was 43%; in the assay with MDA-MB-468 breast, -57.3% (active).

As for `COc1ccc(C(=O)/C=C/c2ccccc2Cl)cc1S(N)(=O)=O`, the growth with RPMI-8226 leukemia is 120%; in the assay on OVCAR-8 ovarian, 110%; in the assay with OVCAR-5 ovarian it was 99.3%; in the assay with OVCAR-4 ovarian, 118%; in the assay with SK-OV-3 ovarian, 110%; in the assay on IGROV1 ovarian it was 101%. The growth in the assay on OVCAR-3 ovarian is 90.7%; in the assay with HS 578T breast, 107%; with NCI/ADR-RES ovarian, 104%; in the assay with T-47D breast it was 106%; in the assay on MDA-MB-435 melanoma it was 117%; with SW-620 colon, 107%. For the same compound, the growth in the assay on MCF7 breast was 96.2%; in the assay on HCT-116 colon, 106%; in the assay on HCC-2998 colon, 114%; in the assay with KM12 colon, 111%; in the assay with MDA-MB-468 breast, 109%.

The values are drawn from PubChem BioAssay (NCI).
